Source: PubChem BioAssay (NCATS)
Inconclusive results are not listed. Active and inactive are the calls of the source. Unless noted, calls follow the shape of the dose curve; as a rule, active = well fitted curve in the direction sought with a large enough effect; inconclusive = small, poorly fitted or top-dose-only effect, or another doubt; inactive = no such curve, though single readings can be large; an effect the other way counts as inactive or inconclusive.

Key:
[1] = molecular target: Rap guanine nucleotide exchange factor 3 (Homo sapiens) (UniProt O95398); assay: Confirmatory qHTS for antagonist of cAMP-regulated guanine nucleotide exchange factor 3 (EPAC1) (AID 1645880); conditions: EPAC1 Rap1B-BODIPY-GDP exchange, fluorescence; activity, negative = inhibition: at 115 µM (top of the series); also: nearly all actives have a fitted effect of over 55% in size; also: potency is read from the fitted curve at half-maximal effect;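 as to activity, negative = inhibition: plate controls were DMSO only for no effect and full effect of the ATA control for full effect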
Outline: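 Nucleotide exchange uses 100 nM EPAC1, 250 nM RAP1B-BODIPY-GDP and 50 uM GDP, with compounds in a concentration-titration series. After 5 min at room temperature, fluorescence (480 nm ex/540 nm em) is read every 5 min for 30 min. Data are normalized to control ATA and DMSO.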

[2] = molecular target: Rap guanine nucleotide exchange factor 3 (Homo sapiens) (UniProt O95398); assay: Confirmatory qHTS for agonist of cAMP-regulated guanine nucleotide exchange factor 3 (EPAC1) (AID 1645881); also: nearly all actives have a fitted effect of over 75% in size; also: potency is read from the fitted curve at half-maximal effect;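 as to activation: EPAC1 catalysed release of BODIPY-GDP from Rap1B seen as fluorescence loss; 100% = effect of cAMP agonist control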
[3] = molecular target: Rap guanine nucleotide exchange factor 4 (Homo sapiens) (UniProt Q8WZA2); assay: Confirmatory qHTS for antagonist of cAMP-regulated guanine nucleotide exchange factor 4 (EPAC2) (AID 1645885); also: % is scaled to controls: 0 for no effect and ±100 for the full control effect; nearly all actives have a fitted effect of over 25% in size
[4] = molecular target: Rap guanine nucleotide exchange factor 4 (Homo sapiens) (UniProt Q8WZA2); assay: Confirmatory qHTS for agonist of cAMP-regulated guanine nucleotide exchange factor 4 (EPAC2) (AID 1645884);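 also: nucleotide exchange releases bodipy-GDP from Rap1 and this lowers its fluorescence; nearly all actives have a fitted effect of over 65% in size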; also: potency is read from the fitted curve at half-maximal effect; as to activation: % is scaled to controls: 0 for no effect and ±100 for the full control effect
[5] = molecular target: Rap guanine nucleotide exchange factor 3 (Homo sapiens) (UniProt O95398); assay: Counterscreen qHTS for agonist of cAMP-regulated guanine nucleotide exchange factor 3 (EPAC1) (AID 1645889); also: nearly all actives have a fitted effect of over 40% in size; also: potency is read from the fitted curve at half-maximal effect; as to activation: % of control where 0% means no effect
Outline: (§1)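 Rap1B-BODIPY-GDP 250 nM + GDP 50 uM; cpds 7-pt, final 9.74 nM–152 uM (activator mode) or from 7.32 nM upwards (inhibitor mode); RT; FI 480/540 nm at 5 and 30 min, then ± cAMP, reread.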

[6] = molecular target: Cytochrome P450 3A4 (Homo sapiens) (UniProt P08684); assay: qHTS Assay for Activators of Cytochrome P450 3A4 (AID 885); also: nearly all actives have a fitted effect of over 65% in size
Outline: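 Signal was normalized against complete inhibition by 57 uM ketoconazole. The reaction used 20nM CYP3A4 with 25uM Luciferin-PPXE, 10-min compound preincubation and a 60-min NADPH-supported step at RT.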

[7] = Confirmation and Secondary Assay for Modulators of Hemoglobin Beta Chain Splicing at IVS2 654 locus (AID 910);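 also: HeLa cells stably carrying EGFP split by mutant beta-globin IVS2-654 intron; per-well total GFP intensity by laser scanning cytometry after 2-day treatment; % of control where 0% means no effect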
Outline: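 Readout: per-well total peak green fluorescence (488 nm ex, 500–520 nm em) from objects 5–250 µm, reflecting correct splicing of an EGFP-654 reporter. Compounds were applied for 2 days at 37 °C to overnight-plated HeLa EGFP-654 cells; controls were DMSO and 500 nM IVS2-654 PNA.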

[8] = Confirmation and Secondary Assay for Modulators of Hemoglobin Beta Chain Splicing at IVS2 705 locus (AID 930);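 also: HeLa cells stably expressing the EGFP-705 splicing reporter; GFP fluorescence per well restored by corrected splicing of the IVS2-705 intron in EGFP; % of control where 0% means no effect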
Outline: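 Fluorescence gain (488 nm laser, 500-520 nm PMT) reflects restored correct splicing of a mutant IVS2-705 intron inside EGFP in stably transfected HeLa cells after 2-day compound treatment.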

[9] = molecular target: Ubiquitin carboxyl-terminal hydrolase 1 (Homo sapiens) (UniProt O94782); assay: Inhibitors of USP1/UAF1: Pilot qHTS (AID 504865); also: nearly all actives have a fitted effect of over 35% in size; also: potency is read from the fitted curve at half-maximal effect
Outline: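 USP1/UAF1 complex at 1 nM preincubated 15 min at room temperature with compound, then Ub-Rho substrate added at 150 nM final. Fluorescence (480/540 nm) read kinetically in 50 mM HEPES pH 7.8, 0.5 mM EDTA, 1 mM TCEP, 0.1 mg/ml BSA, 0.01% Tween-20.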

[10] = molecular target: Lysosomal acid glucosylceramidase (Homo sapiens) (UniProt P04062); assay: Glucocerebrosidase-p2 (AID 348; in the data active = potency below about 10 µM; also: potency is read from the fitted curve at half-maximal effect); conditions: purified GBA, blue fluorogenic substrate, 40 min
Outline: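 Compounds titrated from 0.6 nM upwards against 0.2 nM enzyme in pH 5.9 citric acid/KH2PO4, taurocholate, tween-20; blue fluorogenic substrate 80 uM, 40 min room temperature, stopped and read Ex 365/Em 440 for AC50.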

[11] = AP1 Signaling Pathway (AID 357; active = well fitted curve in either direction with a large enough effect, not every such curve was filed as active;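 also: ME-180 reporter cells stimulated with EGF at its EC50 level; % is scaled to controls: 0 for no effect and ±100 for the full control effect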); conditions: ME-180 AP-1-bla reporter, EGF-induced, beta-lactamase ratio, 5 h; at 7.69 µM (top of the series) unless noted
Outline: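 AP-1-bla ME-180 cells, Opti-MEM + 0.5% dialyzed FBS, plated overnight 37 °C. Cpd titration + EC50 EGF, 5 h 37 °C. CCF4 2.5 h RT; ex 405, em 460/530 ratio → %activity, AC50.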

[12] = NFAT Signaling Pathway (AID 444; active = well fitted curve in either direction with a large enough effect, not every such curve was filed as active;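 also: carbachol stimulus at about its EC50 of 1 µM final; % is scaled to controls: 0 for no effect and ±100 for the full control effect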); conditions: Jurkat NFAT-bla M1, carbachol, beta-lactamase ratio, 5 h; at 7.69 µM (top of the series) unless noted
Outline: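 Read-out: CCF4 FRET ratio (460 nm/530 nm) after 1 h RT dye loading, used for %activity and AC50 from titration series. Cells: Jurkat NFAT-β-lactamase/M1 line, treated with compound plus 1 uM carbachol for 5 h, 37 °C.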

[13] = Stat Signaling Pathway (AID 446; active = well fitted curve in either direction with a large enough effect, not every such curve was filed as active;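 also: ME-180 cervical cancer cells given 40 pM IL-6 alongside compound; SIE-controlled beta-lactamase reporter measured as 460/530 nm FRET emission ratio; % is scaled to controls: 0 for no effect and ±100 for the full control effect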)
Outline: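 Reporter line: ME-180 cervical carcinoma, SIE-beta-lactamase. Treatment: compound with 40 pM IL-6, 5 hrs, 37 C, in low-serum OPTI-MEM with 10 mM HEPES pH 7.3. Detection: 460/530 nm fluorescence.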

[14] = molecular target: Glucocorticoid receptor (Homo sapiens) (UniProt P04150); assay: GR-EFC Redistribution (AID 451; calls by dose curve; also: potency is read from the fitted curve at half-maximal effect); conditions: CHO-K1 GR-EFC translocation, beta-gal luminescence, 2 h
Outline: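 Translocation of GR-ED fusion to nuclear EA restores b-gal, read by luminescence after 1 h room-temperature detection. Engineered CHO-K1 biosensor cells, 1,000/well, exposed 2 h at 37 C to titrations up to 46 uM final.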

[15] = molecular target: 3',5'-cyclic-AMP phosphodiesterase 4B (Homo sapiens) (UniProt Q07343); assay: qHTS Assay for Inhibitors of PDE-IV (AID 607; active = well fitted activation curve with a large enough effect in the main read-out, with a control signal flat, not every such curve was filed as active; also: % of control where 0% means no effect)
Outline: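 Cell-based read-out of cAMP via a modified cyclic nucleotide-gated channel and membrane potential dye (535/590 nm) in HEK293 cells expressing PDE4 endogenously. Compounds tested up to 22.9 uM final; 100 uM RO 20-1724 reference.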

[16] = molecular target: Cytochrome P450 3A4 (Homo sapiens) (UniProt P08684); assay: qHTS Assay for Inhibitors and Substrates of Cytochrome P450 3A4 (AID 884); also: nearly all actives have a fitted effect of over 50% in size; also: potency is read from the fitted curve at half-maximal effect
Outline: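 20 nM human CYP3A4 with 25 uM Luciferin-PPXE (at KM) in 200 mM KPO4, preincubated 10 min with compound; NADPH regeneration started a 60 min RT reaction. Luciferin detected by luminescence, normalized to 57 uM ketoconazole as full inhibition.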

[17] = molecular target: Rap guanine nucleotide exchange factor 3 (Homo sapiens) (UniProt O95398); assay: Counterscreen qHTS for antagonist of cAMP-regulated guanine nucleotide exchange factor 3 (EPAC1) (AID 1645888);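 also: fluorescence loss as bound BODIPY-GDP is released from Rap1B; % of control where 0% means no effect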
Outline: as §1

[18] = molecular target: Cytochrome P450 1A2 (Homo sapiens) (UniProt P05177); assay: p450-cyp1a2 (AID 410; calls by dose curve; also: potency is read from the fitted curve at half-maximal effect)
Outline: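 Inhibition was calculated relative to 57 uM furafylline (full inhibition). The reaction used human CYP1A2 at 20nM with Luciferin-ME at its Km, 100uM, driven by an NADPH-regenerating system for 60 min at room temperature.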

[19] = molecular target: Glucocorticoid receptor (Homo sapiens) (UniProt P04150); assay: GR-GFP Redistribution (AID 450;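 active = compounds whose dose series gives a full or clear partial fitted curve of increased nuclear translocation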; also: potency is read from the fitted curve at half-maximal effect); conditions: U2OS GR-GFP nuclear translocation, laser cytometry, 2 h
[20] = molecular target: Cytochrome P450 2C9 (Homo sapiens) (UniProt P11712); assay: qHTS Assay for Inhibitors and Substrates of Cytochrome P450 2C9 (AID 883); also: % is scaled to controls: 0 for no effect and ±100 for the full control effect; nearly all actives have a fitted effect of over 60% in size
Outline: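 Turnover of Luciferin-H (100uM, KM) by 10nM human CYP2C9 was measured over 60 min at 37C with NADPH regeneration; inhibitors and some substrates reduce luminescence. Data normalized to sulphaphenazole 57uM.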

[21] = molecular target: Cytochrome P450 2D6 (Homo sapiens) (UniProt P10635); assay: qHTS Assay for Inhibitors and Substrates of Cytochrome P450 2D6 (AID 891);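 also: luciferin methyl ether substrate demethylated by CYP2D6 with NADPH regeneration; % is scaled to controls: 0 for no effect and ±100 for the full control effect; nearly all actives have a fitted effect of over 60% in size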
Outline: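 Human CYP2D6 (5 nM) with 30 uM Luciferin-ME EGE (at Km) in 100 mM KPO4, compound preincubated 10 min, then NADPH regeneration system for 60 min at room temperature. Luciferin read by luminescence; normalized to 1.43 uM quinidine.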

Sequence of Rap guanine nucleotide exchange factor 3 (Homo sapiens) (O95398 whole entry, looked up): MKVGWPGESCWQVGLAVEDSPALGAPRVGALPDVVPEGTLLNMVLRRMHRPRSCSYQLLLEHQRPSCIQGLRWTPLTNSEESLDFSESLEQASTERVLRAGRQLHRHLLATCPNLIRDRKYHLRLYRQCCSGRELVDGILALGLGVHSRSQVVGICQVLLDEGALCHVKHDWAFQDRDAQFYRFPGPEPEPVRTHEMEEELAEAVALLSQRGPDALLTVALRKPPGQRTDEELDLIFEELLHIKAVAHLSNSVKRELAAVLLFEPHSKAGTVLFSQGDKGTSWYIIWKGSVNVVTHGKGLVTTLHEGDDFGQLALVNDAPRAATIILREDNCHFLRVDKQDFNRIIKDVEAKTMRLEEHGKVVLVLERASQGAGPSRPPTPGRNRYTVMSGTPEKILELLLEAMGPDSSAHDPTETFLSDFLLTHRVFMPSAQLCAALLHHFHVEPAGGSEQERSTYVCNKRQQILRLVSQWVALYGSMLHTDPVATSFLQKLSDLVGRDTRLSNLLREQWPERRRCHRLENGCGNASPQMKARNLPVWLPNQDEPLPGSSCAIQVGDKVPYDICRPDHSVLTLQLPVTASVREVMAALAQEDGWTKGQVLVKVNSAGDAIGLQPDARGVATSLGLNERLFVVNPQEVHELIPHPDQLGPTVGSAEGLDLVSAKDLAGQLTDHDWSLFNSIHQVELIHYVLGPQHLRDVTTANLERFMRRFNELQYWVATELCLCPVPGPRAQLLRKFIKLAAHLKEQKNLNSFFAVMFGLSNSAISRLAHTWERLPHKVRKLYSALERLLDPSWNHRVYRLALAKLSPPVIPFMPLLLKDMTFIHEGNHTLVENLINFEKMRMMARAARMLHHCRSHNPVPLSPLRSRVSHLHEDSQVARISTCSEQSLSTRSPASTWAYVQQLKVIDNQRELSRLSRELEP
Sequence of Rap guanine nucleotide exchange factor 4 (Homo sapiens) (Q8WZA2 whole entry, looked up): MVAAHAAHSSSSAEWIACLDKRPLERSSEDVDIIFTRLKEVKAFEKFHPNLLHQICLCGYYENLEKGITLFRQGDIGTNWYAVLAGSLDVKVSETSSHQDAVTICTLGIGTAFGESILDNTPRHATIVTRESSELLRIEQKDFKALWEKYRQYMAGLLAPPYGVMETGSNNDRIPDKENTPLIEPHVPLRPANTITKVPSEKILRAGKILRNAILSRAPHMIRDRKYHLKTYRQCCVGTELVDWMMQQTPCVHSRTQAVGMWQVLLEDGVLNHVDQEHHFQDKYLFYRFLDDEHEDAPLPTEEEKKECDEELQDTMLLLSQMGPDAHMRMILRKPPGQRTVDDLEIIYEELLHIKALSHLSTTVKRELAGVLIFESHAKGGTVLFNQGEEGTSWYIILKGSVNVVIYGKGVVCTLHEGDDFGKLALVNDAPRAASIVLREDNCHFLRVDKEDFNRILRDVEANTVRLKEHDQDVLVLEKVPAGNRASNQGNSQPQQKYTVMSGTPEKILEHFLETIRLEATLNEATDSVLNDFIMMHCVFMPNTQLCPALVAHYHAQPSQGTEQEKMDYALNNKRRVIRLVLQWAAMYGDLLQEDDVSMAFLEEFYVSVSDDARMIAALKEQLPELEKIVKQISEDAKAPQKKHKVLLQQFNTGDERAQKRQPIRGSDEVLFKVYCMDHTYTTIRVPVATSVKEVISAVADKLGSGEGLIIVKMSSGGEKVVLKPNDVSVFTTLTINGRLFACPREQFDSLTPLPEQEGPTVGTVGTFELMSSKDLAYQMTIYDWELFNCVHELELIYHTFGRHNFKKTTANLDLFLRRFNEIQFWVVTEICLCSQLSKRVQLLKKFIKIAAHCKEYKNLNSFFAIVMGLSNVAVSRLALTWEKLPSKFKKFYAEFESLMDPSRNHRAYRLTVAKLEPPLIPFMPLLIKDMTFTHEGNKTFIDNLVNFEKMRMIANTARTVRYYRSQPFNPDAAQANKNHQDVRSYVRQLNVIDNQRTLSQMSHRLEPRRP
Sequence of Glucocorticoid receptor (Homo sapiens) (P04150 whole entry, looked up, the tested form may be a part): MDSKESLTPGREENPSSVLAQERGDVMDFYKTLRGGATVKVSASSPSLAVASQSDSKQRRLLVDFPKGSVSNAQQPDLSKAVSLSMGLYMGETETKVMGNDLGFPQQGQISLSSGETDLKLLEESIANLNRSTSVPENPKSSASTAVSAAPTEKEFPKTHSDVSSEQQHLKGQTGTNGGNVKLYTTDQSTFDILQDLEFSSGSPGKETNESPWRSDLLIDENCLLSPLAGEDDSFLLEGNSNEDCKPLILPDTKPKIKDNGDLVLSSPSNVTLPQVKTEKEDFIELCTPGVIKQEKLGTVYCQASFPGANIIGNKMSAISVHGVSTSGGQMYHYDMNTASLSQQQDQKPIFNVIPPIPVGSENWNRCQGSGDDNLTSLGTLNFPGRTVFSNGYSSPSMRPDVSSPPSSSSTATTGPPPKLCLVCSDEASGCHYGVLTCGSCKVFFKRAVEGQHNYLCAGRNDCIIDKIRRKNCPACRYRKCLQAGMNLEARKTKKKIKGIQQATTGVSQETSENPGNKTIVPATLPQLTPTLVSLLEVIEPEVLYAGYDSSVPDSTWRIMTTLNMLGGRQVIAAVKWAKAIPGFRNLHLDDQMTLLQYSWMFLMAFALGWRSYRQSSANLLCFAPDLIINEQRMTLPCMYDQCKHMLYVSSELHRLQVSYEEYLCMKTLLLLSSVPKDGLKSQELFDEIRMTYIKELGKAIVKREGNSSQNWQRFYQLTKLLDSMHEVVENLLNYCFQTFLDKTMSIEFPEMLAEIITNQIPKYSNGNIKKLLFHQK
Sequence of Cytochrome P450 3A4 (Homo sapiens) (P08684 whole entry, looked up): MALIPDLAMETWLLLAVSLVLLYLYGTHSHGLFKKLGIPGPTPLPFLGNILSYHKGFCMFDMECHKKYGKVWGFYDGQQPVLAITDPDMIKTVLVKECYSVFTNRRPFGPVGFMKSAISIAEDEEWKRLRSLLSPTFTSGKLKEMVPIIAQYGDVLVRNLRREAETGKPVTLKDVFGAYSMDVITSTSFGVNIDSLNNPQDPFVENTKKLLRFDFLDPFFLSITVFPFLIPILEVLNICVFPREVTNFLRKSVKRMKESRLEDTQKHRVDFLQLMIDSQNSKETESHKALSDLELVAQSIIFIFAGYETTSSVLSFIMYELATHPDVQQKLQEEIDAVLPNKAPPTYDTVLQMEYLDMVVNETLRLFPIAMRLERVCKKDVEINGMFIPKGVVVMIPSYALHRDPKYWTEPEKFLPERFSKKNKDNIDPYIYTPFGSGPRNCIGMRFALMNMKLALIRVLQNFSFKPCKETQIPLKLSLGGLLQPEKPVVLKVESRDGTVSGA
Sequence of Ubiquitin carboxyl-terminal hydrolase 1 (Homo sapiens) (O94782 whole entry, looked up): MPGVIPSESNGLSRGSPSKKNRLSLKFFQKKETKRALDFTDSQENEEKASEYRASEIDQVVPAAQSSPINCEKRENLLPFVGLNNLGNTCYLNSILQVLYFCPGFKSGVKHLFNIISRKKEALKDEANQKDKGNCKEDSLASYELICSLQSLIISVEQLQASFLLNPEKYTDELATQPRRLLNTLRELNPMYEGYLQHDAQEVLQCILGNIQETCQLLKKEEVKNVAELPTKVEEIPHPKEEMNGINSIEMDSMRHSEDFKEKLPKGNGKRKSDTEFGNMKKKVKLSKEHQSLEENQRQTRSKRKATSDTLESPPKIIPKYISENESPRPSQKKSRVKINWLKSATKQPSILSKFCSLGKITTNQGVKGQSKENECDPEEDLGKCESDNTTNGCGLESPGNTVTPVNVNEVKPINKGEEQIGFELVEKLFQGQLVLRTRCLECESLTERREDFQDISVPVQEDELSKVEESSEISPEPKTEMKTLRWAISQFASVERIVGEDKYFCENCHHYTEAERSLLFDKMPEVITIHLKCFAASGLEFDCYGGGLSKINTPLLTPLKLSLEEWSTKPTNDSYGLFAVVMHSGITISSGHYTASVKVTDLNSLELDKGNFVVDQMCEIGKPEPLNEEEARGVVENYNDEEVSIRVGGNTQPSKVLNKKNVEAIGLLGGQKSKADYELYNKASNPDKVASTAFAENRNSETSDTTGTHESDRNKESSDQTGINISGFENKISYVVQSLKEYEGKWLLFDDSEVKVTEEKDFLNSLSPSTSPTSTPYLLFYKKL
Sequence of Lysosomal acid glucosylceramidase (Homo sapiens) (P04062 whole entry, looked up): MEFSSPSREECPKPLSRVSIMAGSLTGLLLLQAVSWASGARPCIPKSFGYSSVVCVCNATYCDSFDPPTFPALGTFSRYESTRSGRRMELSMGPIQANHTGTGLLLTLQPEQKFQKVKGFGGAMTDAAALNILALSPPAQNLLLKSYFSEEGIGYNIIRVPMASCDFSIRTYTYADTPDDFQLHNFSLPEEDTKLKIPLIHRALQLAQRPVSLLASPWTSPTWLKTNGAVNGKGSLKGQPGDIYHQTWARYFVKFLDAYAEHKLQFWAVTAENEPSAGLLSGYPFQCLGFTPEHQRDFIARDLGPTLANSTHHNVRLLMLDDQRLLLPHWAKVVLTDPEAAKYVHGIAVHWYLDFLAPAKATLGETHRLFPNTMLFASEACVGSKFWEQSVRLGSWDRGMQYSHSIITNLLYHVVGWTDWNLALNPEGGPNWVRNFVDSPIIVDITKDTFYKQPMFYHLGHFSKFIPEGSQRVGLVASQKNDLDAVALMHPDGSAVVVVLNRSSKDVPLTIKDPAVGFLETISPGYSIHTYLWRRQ
Sequence of Cytochrome P450 1A2 (Homo sapiens) (P05177 whole entry, looked up): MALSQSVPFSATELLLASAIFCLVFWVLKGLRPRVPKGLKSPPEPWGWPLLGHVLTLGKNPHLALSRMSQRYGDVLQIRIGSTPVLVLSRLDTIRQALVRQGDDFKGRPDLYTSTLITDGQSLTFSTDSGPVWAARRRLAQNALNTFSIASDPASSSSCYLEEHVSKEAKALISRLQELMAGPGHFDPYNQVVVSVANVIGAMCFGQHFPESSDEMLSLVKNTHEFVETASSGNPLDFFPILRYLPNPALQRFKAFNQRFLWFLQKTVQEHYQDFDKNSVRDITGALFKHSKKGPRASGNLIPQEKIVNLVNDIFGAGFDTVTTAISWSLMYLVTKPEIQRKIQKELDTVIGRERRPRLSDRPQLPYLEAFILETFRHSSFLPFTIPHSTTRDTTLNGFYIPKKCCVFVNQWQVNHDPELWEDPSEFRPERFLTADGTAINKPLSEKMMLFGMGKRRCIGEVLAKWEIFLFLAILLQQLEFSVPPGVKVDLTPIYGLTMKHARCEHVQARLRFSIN

Cc1ccc(NC(=O)N2CC3CCCN3c3ccccc32)cc1Cl (stereo not drawn)
inactive: Potency [1] | Potency [2] | Potency [3]

COc1ccc(C(=S)N2CCOCC2)cc1OC(=O)c1ccccc1Cl
inactive: Potency [1] | Potency [2] | Potency [3]

O=C(NCc1ccc(F)cc1)c1cccc2c1C(=O)c1ccc(N3CCOCC3)cc1S2(=O)=O
active: Potency [2] 56.2 µM | Potency [4] 89.1 µM | Potency [5] 56.2 µM
inactive: Potency [1]

COc1ccc(NS(=O)(=O)c2cc(N)ccc2N2CCCCC2)cc1
inactive: Potency [1] | Potency [2] | Potency [4] | Potency [5]

CC(=O)Oc1c2c(c3c(c1CC=C(C)C)O[C@@]14C(=CC5CC1C(C)(C)OC4(C/C=C(\C)C(=O)O)C5=O)C3=O)OC(C)(CCC=C(C)C)C=C2 (stereo partly drawn)
inactive: outcome [6] | Potency [7] | Potency [8] | Potency [2] | Potency [4]
active: Potency [9] 31.6 µM | Potency [1] 55.9 µM

CSc1ccc(S(=O)(=O)NCC(=O)OCC(=O)N(C)Cc2ccccc2)cc1[N+](=O)[O-]
inactive: Potency [1] | Potency [2] | Potency [3]

Cc1ccc(C(=O)C=Cc2ccc3c(c2)OCO3)c(C)c1
inactive: Potency [1] | Potency [2] | activation [4] -0.688% [at 17.1 µM, percent relative to cAMP agonist control] | activation [5] 12.3% [at 30.8 µM]

O=C(CCn1c(=O)oc2ccccc21)N(Cc1ccccc1)c1ccccc1
inactive: Potency [1] | Potency [2] | Potency [3]

COc1ncc2nc(-c3ccccc3)c(=O)n(Cc3cccs3)c2n1
inactive: Potency [10] > 11.4 µM | activity change, negative = inhibition [11] 3.51% | activity change, negative = inhibition [12] -14.6% | outcome [13] | Potency [14] > 46 µM | Potency [15] | Potency [1] | Potency [2] | Potency [4]

C=Nc1ccc(/C=C/c2ccnc3ccccc23)cc1
inactive: Potency [1] | Potency [2] | Potency [3]

CCCCN(CCCC)c1ccc(/C=C/c2ccnc3ccccc23)cc1
inactive: Potency [1] | Potency [2] | Potency [3]

Cc1onc(-c2ccc3c(c2)OCO3)c1-c1ccc2[nH]ccc2c1
inactive: Potency [1] | Potency [2] | Potency [3]

COc1cc(C)c2c(=O)cc(-c3ccccc3)oc2c1
active: Potency [16] 12.6 µM
inactive: outcome [6] | Potency [7] | Potency [8] | Potency [1] | Potency [2] | Potency [4]

c1ccc(NN(Cc2ccccn2)c2ccccc2)cc1
inactive: Potency [1] | Potency [2] | Potency [3] | Potency [17]

Cc1ccccc1-c1ccc2ncnc(N3CCOCC3)c2c1
active: Potency [18] 1.26 µM
inactive: Potency [10] > 11.4 µM | activity change, negative = inhibition [11] -27.7% | activity change, negative = inhibition [12] 20.5% | Potency [19] > 46 µM | Potency [14] > 46 µM | activity change, negative = inhibition [20] -24.2% [at 2.29 µM] | Potency [16] | Potency [21] | Potency [9] | Potency [1] | Potency [2] | Potency [4]
